Screens as filed in PubChem.
An excerpt weighted towards active compounds, which were near 7.1% of everything screened.
MCF10A rerep – induces DNA re-replication in MCF 10a normal breast cells | MCF 10A DNA re-replication, Hoechst nuclear intensity, 48 h | 2.9% of 350,000 active | AID 624296 | Potency, µM (titrated, usually from 46.1 µM), most hits filed as activators; also: nearly all actives have a fitted effect of over 50% in size
AT treatment – potential ataxia-telangiectasia treatments restoring KAP-1 phosphorylation; F2112 A-T fibroblasts, KAP-1 phosphorylation AlphaLISA; neocarzinostatin DNA damage 30 min before lysis; 0.19% of 320,000 active; AID 485349; Potency, µM (series often up to 57.5 µM), hits mostly activators; also: nearly all actives have a fitted effect of over 45% in size
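hTERT-immortalized A-T patient fibroblasts (F2112), 500 cells/well in OPTI-MEM, 1% FBS, got compounds for 60 min, then NCS for 30 min at 37C. Lysates were then assayed for phospho-KAP-1 by AlphaLISA (anti-pKAP1 donor, anti-KAP1 acceptor beads), 6 hr at 25C.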
SW480 rereplic – DNA re-replication induction in SW480 cells. 1.8% of 340,000 active. SW480 DNA re-replication, Hoechst DNA content imaging, 48 h. Potency, µM (highest dose often 46.1 µM), hits mostly activators; also: nearly all actives have a fitted effect of over 55% in size
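Cells (250 per well) received 23 nL compound or DMSO by pin tool and were kept 48 hr at 37 C, 5% CO2. Nuclei were then stained with Hoechst for 40 min and scanned for DNA content.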
ELG1 genotoxic – induces genotoxicity in HEK293T cells with luciferase-tagged ELG1. HEK293T ELG1-luciferase reporter, luminescence, 16 h. Potency, µM (titrated, usually from 46 µM), actives largely listed as activators. 1.3% of 330,000 active. AID 504466; also: nearly all actives have a fitted effect of over 60% in size
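Quantitative HTS format in 1536-well plates. HEK293T ELG1-luciferase reporter cells receive test compound and are incubated 16 hr at 37 °C, 5% CO2; ONE-Glo added, 30 min room temperature, then luminescence read.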
ELG1 repair inh – inhibitors of ELG1-dependent DNA repair in HEK293T cells; HEK293T ELG1-luciferase reporter, luminescence, 16 h; DNA damage induced by 5-fluorouridine; Potency, µM (highest dose often 46.1 µM), most hits filed as inhibitors; 2.3% of 330,000 active; also: nearly all actives have a fitted effect of over 55% in size
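Reporter activity after DNA damage by 5-fluorouridine is monitored. Compound-treated cells incubate 16 hr at 37 °C, then ONE-Glo is added for 30 min before luminescence reading.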
p53 reactivator – mutant p53 re-activation in reporter cells; 0.063% of 320,000 active; AID 504706; Potency, µM (series often up to 92.2 µM), actives largely listed as activators; H1299 p53-A138V BP100-luciferase reporter, luminescence, 24 h; also: nearly all actives have a fitted effect of over 45% in size
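p53-null H1299 cells stably carrying temperature-sensitive p53-A138V and a BP100-luciferase reporter were pinned with compounds (4-point, 1:5 series) and held 24 hrs at 37 deg C. Luminescence was read 10 min after detection reagent.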
Numbers stand for hits; – = inactive; ? = inconclusive; · = no result shown; [ ] = remark or other dose. Calls follow the shape of the dose curve; as a rule, active = well fitted curve in the direction sought with a large enough effect; inconclusive = small, poorly fitted or top-dose-only effect, or another doubt; inactive = no such curve, though single readings can be large; an effect the other way counts as inactive or inconclusive.

SMILES	MCF10A rerep	AT treatment	SW480 rereplic	ELG1 genotoxic	ELG1 repair inh	p53 reactivator
Cc1cc(NC(=O)CN(C)S(=O)(=O)c2cnc[nH]2)ccc1Br	–	–	?	–	–	–
Cc1ccc(S(=O)(=O)Nc2ccccc2/C=N/c2nc3ccccc3n2C)cc1	13µM	–	–	–	?	–
Cc1ccc(NC(=O)N2CCc3ccccc32)cc1C	?	–	–	0.651µM	?	–
CS(=O)(=O)c1cnc2c(-c3ccc(F)cc3)cnn2c1N	–	–	–	?	?	?
O=C(NCC1CCCO1)c1cc(S(=O)(=O)N2CCCC2)c(Cl)cc1Cl (configuration not stated)	–	–	–	–	–	–
O=c1ccn(-c2cccc(C(F)(F)F)c2)nc1-c1ccn(-c2ccccc2F)n1	–	–	–	–	?	–
COc1cc(NC(=O)COC(=O)CO/N=C(\C)c2ccc3c(c2)OCO3)cc(OC)c1	–	–	–	–	–	–
O=C(C1CCCN(S(=O)(=O)c2cccc3nsnc23)C1)N1CCc2ccccc2C1 (configuration not stated)	–	–	–	–	16µM	–
Cc1ccc(NC(=O)CCCN2C(=O)NC(C)(C)C2=O)cc1	–	–	–	–	–	–
CCCCC[C@]12Cc3ccccc3C(O1)c1c(cc(C)oc1=O)O2	·	–[11.5 µM]	·	·	·	·
CCN1CCN(CC(=O)c2ccc(OC)cc2)CC1	2.1µM	–	–	–	–	–
Fc1ccccc1Nc1nc(N2CCOCC2)nc(N2CCOCC2)n1	–	–	–	–	5.8µM	–
O=C1c2ccccc2C(=O)N1CCCc1cn(C[C@H]2CC[C@H](Cn3cc(CCCN4C(=O)c5ccccc5C4=O)nn3)O2)nn1	–	–	–	–	8.2µM	–
O=C(Nc1ccc2oc(-c3cccnc3)nc2c1)c1cc2ccccc2o1	–	–	–	–	18µM	–
Cc1ccccc1OCC(=O)Nc1ccccc1C(=O)NC1CC1	–	–	–	–	5.2µM	–
COC1=CC(=O)c2ccccc2C1=O	18µM	–	?	–	18µM	–
Cc1ccc(O)c(NC(=O)c2onc(C)c2Cl)c1	–	–	–	?	?	–
COc1ccc(-c2nn(-c3ccccc3)cc2C(=O)Nc2cccc(S(=O)(=O)NC3=NCCC3)c2)cc1	–	–	–	–	23.1µM	–
CN(C1=C(NC(=O)c2ccccc2)C(=O)c2ccccc2C1=O)C1CCS(=O)(=O)C1 (configuration not stated)	23µM	–	?	–	9.2µM	–
COc1ccc(NC(=O)C(Cc2cc(C)cc(C)c2)C(C)C(=O)O)cc1 (configuration not stated)	–	–	–	–	–	·
Cc1ccc(S(=O)(=O)NCCC(=O)NNC(=O)COc2ccccc2Cl)cc1C	–	–	–	–	–	–
CN(C(=O)COc1ccc2c(-c3ccccc3)cc(=O)oc2c1)C1CCS(=O)(=O)C1 (configuration not stated)	?	–	13µM	–	–	–
Nn1c(SCc2ccc(F)cc2)nnc1-c1ccccn1	–	15.8µM	–	–	?	–
O=C(CSc1nc2ccccc2c(=O)n1-c1ccccc1)N1CCc2ccccc2C1	?	–	?	–	?	–
C/C=C/c1ccc(OCC(=O)O)c(OC)c1	–	–	–	–	–	–
SMILES	MCF10A rerep	AT treatment	SW480 rereplic	ELG1 genotoxic	ELG1 repair inh	p53 reactivator
Cc1cc(Cl)nc(-c2ccccc2)n1	–	–	–	–	–	–
O=C(CN1C(=O)S/C(=C\c2cccc(Cl)c2)C1=O)NC1C=CS(=O)(=O)C1 (configuration not stated)	9.2µM	–	?	–	–	–
c1ccc(-c2csc(Nc3ccccn3)n2)cc1	–	–	–	2.91µM	?	?
COc1ccc(-c2csc3nc(-c4cccnc4)nc(Cl)c23)cc1OC	18µM	–	?	–	?	–
CC(C)CCn1c(SCC(=O)NC2CC2)nc2cc(Cl)ccc2c1=O	–	–	–	–	–	–
Cc1nn(Cc2noc(C(=O)NCc3ccc4c(c3)OCO4)n2)c(C)c1Br	–	–	–	–	–	–
COc1ccc(-c2c(C)nc3c(-c4ccccn4)cnn3c2N)cc1	?	–	–	1.2µM	?	?
Cc1ccc(S(=O)(=O)c2c(C)nn(C(C)(C)C)c2OC(=O)c2cccs2)cc1	18µM	–	–	–	–	–
Cc1ccc(C(=O)Nc2cccc(C(=O)NCc3ccccc3)c2)o1	?	–	?	–	–	–
Cc1ccc(-n2[nH]c3c4c(ccc3c2=O)C(=O)c2ccccc2C4=O)cc1	–	–	–	–	–	–
O=C(Nc1cccc(C(F)(F)F)c1)c1ccc2nc(-c3ccco3)c(-c3ccco3)nc2c1	?	–	?	–	21µM	–
COc1ccc(Cc2nc(-c3ccc(-n4cccc4)cc3)no2)cc1OC	–	–	–	13µM	?	–
CC1CC(C)CN(Cc2nc(N)nc(Nc3ccc4ccccc4c3)n2)C1 (configuration not stated)	5.8µM	–	9.2µM	–	?	–
CN(CCC#N)C(=O)COC(=O)c1ccc2[nH]c3c(c2c1)CCCC3	–	–	–	–	?	–
C/C=C/c1ccc(OCC(=O)Nc2cc(OC)c(OC)c(OC)c2)c(OC)c1	–	–	–	–	15µM	–
Cc1cc(=O)oc2c(C)c(OCC(=O)N3CCN(c4ccc(F)cc4)CC3)ccc12	–	–	–	–	?	–
COc1ccc(NC(=O)CC2C(=O)N(C)C(=S)N2CCc2ccccc2F)cc1 (configuration not stated)	?	–	–	–	?	–
COc1ccc(/C=C(\C#N)C(=O)Nc2cc(C)c(Cl)cc2OC)cc1O	?	?	10µM	?	–	–
Cc1cccc(NC(=O)COC(=O)C2COc3ccccc3O2)c1C (configuration not stated)	–	–	–	–	–	–
O=C(NCCCN1CCOCC1)c1cc2c([nH]c3ccccc32)c(-c2cccc(Br)c2)n1	4.6µM	–	–	–	1.6µM	·
Oc1c(Br)cc(Br)cc1CNc1cnc2ccccc2c1	23µM	–	–	–	–	–
CCCCN=C1SC(C(=O)Nc2sc3c(c2C(=O)OC)CCC3)C(N)=C1C(=O)N1CCOCC1 (configuration not stated)	20.6µM	·	–	·	·	·
